Here are results for 31 molecules from PubChem BioAssay (NCI).

Molecules are shown by their SMILES. About 83,000 compounds went through this panel and 20% of them were active in at least one assay; those are over-represented in the sample as a whole.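 Values shown are percent growth following 48 h exposure of cells in 96-well plates to a single concentration of compound; below 10 was considered active.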 Values without a mark were called inactive. Active and inactive are the calls of the source.

This assay relates to HCC-2998 colon. The assay is described as follows: NCI-60 one-dose screen, 48 h (100 = growth as untreated, 0 = no growth, -100 = all killed). The settings on record: 10 µM unless noted.
On to `Nc1cc(C(=O)N/N=C\c2ccc(OC(F)F)c(OC3CCCC3)c2)nn1CC(O)c1ccccc1` (stereo unspecified), for which the growth was 114%.
Regarding `Clc1ccc2[nH]cc(-c3nn4cc(-c5ccncc5)nc4s3)c2c1`, the growth was 85.3%.
To `CN1CC[C@@H]2[C@@]3(C)CC[C@H](O)C(C)(C)[C@@H]3CC[C@@]2(C)[C@]2(C)CC[C@@]3(CO)CCC(C)(C)C[C@@H]3C12` (stereo partly specified) belongs 27.5%; to `Brc1cc(-c2cc(-c3ccc4c(c3)OCCO4)[nH]n2)cs1`, 62.1%.
As for `NS(=O)(=O)c1ccc(Nc2nc(Nc3ccccc3)nc(N3N=C(c4ccc(Cl)cc4)CC3c3ccc(Cl)cc3)n2)cc1` (stereo unspecified), the growth was 13.1%.
As to `O=C(N/N=C\c1ccc([N+](=O)[O-])cc1)c1ccc2nc(-c3ccc(Br)cc3)[nH]c2c1`, the growth is 5.66% (active).
For `O=C(/C=C/c1cccc(C(F)(F)F)c1)Nc1cccc(C(F)(F)F)c1` the value was 57.4%.
For `Brc1cccc(-c2cc(-c3ccc4c(c3)OC=CO4)[nH]n2)c1` the value was 59.8%; for `CCc1cc2c(cc1Cl)nc1c(=O)[nH]c(=O)nc-1n2CCOCC(C)C`, 80.3%.
For `CCCCSC1=C(Cl)CN(c2ccccc2)C1=O` the value was 105%; for `Brc1ccc(-c2cc(-c3ccc4c(c3)OC=CO4)n[nH]2)s1`, 84.5%; for `O=c1c2cc(-c3ccc(F)cc3F)ccc2n(Nc2ccccc2)c(=O)n1-c1cccc(C(F)(F)F)c1`, 14.7%.
Consider `CN1CCN(CCCCCC(=O)Nc2nc(-c3cccc(NS(=O)(=O)c4cccc5c(N(C)C)cccc45)c3)cs2)CC1`, for which the growth is 83.7%.
To `CCCCc1nc2c(N)nc3ccccc3c2n1Cc1cccc(CN)c1` belongs 59.7%; to `CCCCCCCCCCCC(=O)NC(C)(C)C(=O)N1CCCC1C(=O)NC(C)(C)C(=O)NC(C)(C)C(=O)N1CCCC1C(=O)NC(C)(C)C(=O)NC(C)(C)C(=O)N1CCCC1C(=O)NC(C)C(=O)NCCC(=O)NC(C)C(=O)NC(C)(C)C(=O)NC(C)(C)C(=O)NC(C)(C)C(=O)NCCC(=O)NC(C)(C)C(=O)NC(C)(C)C(=O)NC(C)(C)C(=O)NC(C)C(=O)NCCC(=O)O` (stereo unspecified), -92.4% (active).
`NS(=O)(=O)c1ccc(Nc2nc(N/N=C/c3ccc4c(c3)OCO4)nc(Nc3ccccc3)n2)cc1`: the growth is 23.2%.
As for `O=[N+]([O-])c1ccc(NC(=S)NNC(=S)Nc2ccc(Br)cc2)cc1`, the growth was 53.7%.
To `Cc1cc(=O)[nH]c(O)c1C#N` belongs 114%.
To `Cc1ccc(OCc2occc2C(=O)N2CCOCC2)cc1` belongs 103%; to `O=C1C(SCc2ccccc2)=C(Cl)CN1c1ccccc1`, 103%; to `COc1ccc(C2C(C#N)=C(/N=C/c3ccc(Cl)cc3)Oc3c2sc2c(C)cccc32)cc1` (stereo unspecified), 16.7%.
As to `CN(C)CCNc1ccc2ncc(C#Cc3cncc(C(=O)Nc4ccc(CN5CCN(C)CC5)c(C(F)(F)F)c4)c3)n2n1`, the growth is -25.9% (active).
To `CN1CCC[C@]2(C)[C@H]3CC[C@@H]4[C@@H]5[C@H]6OC[C@@]5(CCC6(C)C)CC[C@@]4(C)[C@]3(C)CC[C@H]2C1(C)C` belongs 45.8%.
For `COc1ccccc1/C=C/C(=O)c1nnn(-c2ccc(F)cc2)c1C` the value was 81.3%.
For `CC(C)[C@H]1c2[nH]c3ccccc3c2C[C@H]2C(=O)N(CCCCCCC(=O)NO)CC(=O)N12` the value was 102%; for `COC(=O)CCCNCCCn1ccc2cc(NCc3cccc(-c4ccccc4)c3C)ccc21`, 90.2%; for `C=C(C=O)[C@@H]1CC[C@]2(C(=O)O)CC[C@]3(C)C(CC[C@@H]4[C@@](C)(CCC#N)[C@H](C(=C)C=O)CC[C@]43C)[C@@H]12` (stereo partly specified), 108%.
Regarding `CC1(C)CC[C@]23CC[C@]4(C)[C@H](CC[C@@H]5[C@@]6(C)CC[C@H](NCO)C(C)(C)[C@@H]6CC[C@]54C)[C@H]2[C@H]1OC3`, the growth is -24% (active).
To `O=C1/C(=C/C=C/c2ccco2)SC(=S)N1Cc1ccccc1` belongs 99.7%; to `COc1ccc(/C=N/NC(=O)c2c(N)nn(C)c2Nc2ccccc2)cc1Oc1ccccc1`, 101%.
Consider `Cc1[nH]c(C(=O)Nc2ccc(S(=O)(=O)N3CCCCC3)cc2OCCOCCOCCOCCOCCOCCOCCOCCOCCOc2cc(S(=O)(=O)N3CCCCC3)ccc2NC(=O)c2[nH]c(C)c3c2CCCCC3=O)c2c1C(=O)CCCC2`, for which the growth is -38.4% (active).
